Shown are actives, neighbours in structure and some others; about 1.1% of the full set was active somewhere.
NCOA2 inhibitor – inhibits human steroid receptor coactivator 2. Q15596. HEK293 GAL4-SRC2 luciferase reporter, luminescence. inhibition, % at 9 µM. actives 0.17% (n = 370,000). AID 651957;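 active means inhibition above the mean inhibition of all tested compounds plus 3 SD, set per campaign, cut at about 52% in these data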
GalR3 antagonist – human GalR3 antagonism. O60755. HEK293 GalR3-CNG cAMP membrane potential fluorescence; galR3 body fused to GalR1 C-terminus. inhibition, % at 3 µM. actives 0.44% (n = 360,000). AID 651719;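 active means inhibition above the screen-wide average plus 3 SD, cut at about 13% in these data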;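 further: forskolin and galanin both at EC90 stimulate the cells; cAMP rise reported by CNG channel membrane potential dye signal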
SRC1 inh – inhibitors of human steroid receptor coactivator 1 (SRC1); Q15788; HEK293 GAL4-SRC1 luciferase reporter, luminescence; inhibition, % at 3.6 µM; actives 0.12% (n = 360,000);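 active means inhibition above the campaign mean plus 3 SD, with each screening campaign given its own cutoff, cut at about 60% in these data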
NCOA3 inh – human NCOA3 inhibition | actives 0.17% (n = 360,000) | HEK293 GAL4-SRC3 luciferase reporter, luminescence | inhibition, % at 3.6 µM | AID 588352;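 active means inhibition above a per-campaign cutoff, the mean of all compounds plus 3 SD, cut at about 60% in these data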;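 further: higher means less SRC3-driven luciferase light from the GAL4 reporter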
COUP-TFII inh – inhibitors of human COUP-TFII (NR2F2). P24468. HEK293T NGFI-A luciferase reporter, luminescence. inhibition, % at 8.6 µM. actives 0.7% (n = 370,000). AID 686940;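 active means inhibition above a per-plate cutoff, mean inhibition of test wells between control levels plus 3 SD, cut at about 38% in these data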;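 further: cells cotransfected with COUP-TFII expression vector driving the NGFI-A reporter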
LRH-1 inv ag – suppresses constitutive activity of human LRH-1; HEK293T StAR-luciferase reporter, LRH-1 transfected, 24 h; inhibition, % at 3.6 µM; actives 0.13% (n = 360,000); AID 602396;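 active means inhibition above the mean inhibition of all tested compounds plus 3 SD, cut at about 73% in these data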
Target sequence (O00482 whole entry, looked up): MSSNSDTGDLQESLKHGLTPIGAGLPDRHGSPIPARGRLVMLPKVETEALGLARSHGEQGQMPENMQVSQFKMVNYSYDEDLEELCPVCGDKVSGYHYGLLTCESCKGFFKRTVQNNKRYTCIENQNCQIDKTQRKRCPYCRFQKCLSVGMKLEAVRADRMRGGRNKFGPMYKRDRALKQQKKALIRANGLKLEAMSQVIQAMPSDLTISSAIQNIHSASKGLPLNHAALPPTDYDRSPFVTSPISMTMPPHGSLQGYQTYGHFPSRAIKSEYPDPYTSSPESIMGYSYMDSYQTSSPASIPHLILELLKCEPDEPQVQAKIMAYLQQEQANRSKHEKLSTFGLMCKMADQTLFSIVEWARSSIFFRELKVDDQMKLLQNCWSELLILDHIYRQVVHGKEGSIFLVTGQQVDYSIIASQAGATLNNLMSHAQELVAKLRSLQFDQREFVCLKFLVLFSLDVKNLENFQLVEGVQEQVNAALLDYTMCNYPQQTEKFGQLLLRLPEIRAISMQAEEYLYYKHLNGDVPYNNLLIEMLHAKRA
GalR3 antag conf – confirmation of human galanin receptor 3 antagonists; inhibition, % at 3 µM; actives 59% (n = 1,600); HEK293 GalR3 CNG cAMP biosensor, membrane potential fluorescence; galR3 fused to GalR1 carboxy tail; challenged with forskolin and galanin at EC90; AID 652245; shares compounds with GalR3 antagonist;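 active means inhibition above the primary screen's cutoff, the mean inhibition of all screened compounds plus 3 SD, cut at about 13% in these data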
CNG parental – counter-screen for GalR3 antagonists: nonspecific agonists in parental HEK-CNG cells | shares compounds with GalR3 antagonist | HEK293-CNG parental cells, cAMP membrane potential fluorescence; normalised: DMSO wells 0%, forskolin wells 100% | activation, % at 3 µM | actives 10% (n = 1,600) | AID 652268; in the data active means activation above about 1.3%
Of the large screens only hits and unclear results are named; the others gave an inactive call (follow-up assays come after a bar, where shown).

Cc1ccccc1NC(=O)N(C)[C@H]1C[C@H]2c3[nH]c4c(-c5ccccc5)cccc4c3CCN2C(=O)[C@H]1[C@H](C)O	none (no result: SRC1 inh, NCOA3 inh, LRH-1 inv ag)
COc1ccc(Nc2ncnc3sccc23)cc1OC	none
NC(=O)c1sc(=S)n2c1[nH]c(=O)c1sccc12	GalR3 antagonist 67.0 | GalR3 antag conf inactive | CNG parental inactive
CCC(C)N(C(=O)CSc1nnc(-c2cc(OC)c(OC)c(OC)c2)o1)C(C)CC (stereo not drawn)	none (no result: GalR3 antagonist, SRC1 inh, NCOA3 inh, LRH-1 inv ag)
COC(=O)COc1cccc(NC(=O)c2cccc(C)c2)c1	GalR3 antagonist 20 | GalR3 antag conf 57 | CNG parental inactive
CCOc1nc(C#N)nc(N2CCCCC2)n1	GalR3 antagonist 95 | GalR3 antag conf 108 | CNG parental inactive
COc1cc(C(=O)NC2CCN(C)CC2)ccc1Nc1ncc2c(n1)N(C1CCCCC1)CCC(=O)N2C	GalR3 antagonist 19.4 | GalR3 antag conf 13.2 | CNG parental inactive
c1ccc(Nc2ccccc2Nc2ccccn2)nc1	none
COc1ccccc1Oc1ccc2c(c1)C(=O)N(c1cccc3ncccc13)C2=O	GalR3 antagonist 57.9 | GalR3 antag conf 45.8 | CNG parental inactive
CC1(C)C(=O)Nc2ccccc2N1C(=O)COC(=O)c1cc(S(=O)(=O)N2CCOCC2)ccc1F	GalR3 antagonist 39 | GalR3 antag conf 16 | CNG parental inactive
COC(=O)[C@H]1C[C@@]2(C)c3ccccc3N(C(=O)OC(C)(C)C)[C@H]2N1C(=O)OC(C)(C)C	none (no result: GalR3 antagonist, SRC1 inh, NCOA3 inh, LRH-1 inv ag)
CCOc1cc(C(C(=O)NCC2CCCO2)N(C(=O)Cn2nnc3ccccc32)c2ccccc2C(C)=O)ccc1O (stereo not drawn)	GalR3 antagonist 15.3 | GalR3 antag conf 13.8 | CNG parental inactive
COc1cccc(-c2nnc(SCC(=O)Nc3cccc4ccccc34)n2Cc2ccco2)c1	none (no result: GalR3 antagonist, SRC1 inh, NCOA3 inh, LRH-1 inv ag)
Cc1ccc(/C=C/C(=O)O)cc1S(=O)(=O)N1CCc2ccccc2C1	GalR3 antagonist 15.5 | GalR3 antag conf inactive | CNG parental inactive
COc1ccc(-c2cc(C(F)(F)F)nc(S(=O)(=O)CCCC(=O)Nc3cc(C)on3)n2)cc1OC	GalR3 antagonist 18 | GalR3 antag conf 19 | CNG parental inactive
Cc1ccc(OCC(=O)Nc2ccc(S(=O)(=O)N3CCCCC3)cc2)c([N+](=O)[O-])n1	none
CSc1nsc2nc(=O)c(/C=C3\C(C)=Nc4ccccc43)c(N)n12	GalR3 antagonist 13 | GalR3 antag conf inactive | CNG parental inactive
CC(C)(C)NCC(O)Cn1cc(C=O)c2ccccc21 (stereo not drawn)	GalR3 antagonist 14.2 | GalR3 antag conf 36.0 | CNG parental inactive
CCOCCC(=O)Nc1ccc2c(c1)c(=O)n(C)n2CC=C(C)C	none
COc1cccc2cc3c(nc12)C[C@@H]1CCCC(=O)N2CCC[C@@]12C3	none (no result: NCOA2 inhibitor, GalR3 antagonist, SRC1 inh, NCOA3 inh, LRH-1 inv ag)
N/C(=N\OC(=O)c1cccc(Cl)c1)c1cccnc1	none (no result: GalR3 antagonist) | GalR3 antag conf inactive | CNG parental inactive
Cc1ccc(S(=O)(=O)NC2CCCC2)cc1C	none
COC(=O)[C@]1(CNS(=O)(=O)C2CC2)CC(=O)N(C)[C@@H]1c1ccccc1	none (no result: GalR3 antagonist, SRC1 inh, NCOA3 inh, LRH-1 inv ag)
CC1CCN(C(=O)c2[nH]cnc2C(=O)NCc2ccccc2)CC1	none (no result: GalR3 antagonist) | GalR3 antag conf inactive | CNG parental inactive
CCOCCCNS(=O)(=O)c1ccc(NC(=O)c2ccccc2)cc1	GalR3 antagonist 65 | GalR3 antag conf inactive | CNG parental inactive
CC(C)(C)S(=O)N1Cc2cc(=O)n(Cc3ccccc3)cc2[C@H]1CCO (stereo partly drawn)	none
Cc1ccccc1C1=NC(C(F)(F)F)(C(F)(F)F)c2c(n(C)c(=O)n(C)c2=O)N1	none
Cc1ccc(OCCOc2ccc(Cl)cc2Cl)c(Br)n1	none (no result: NCOA2 inhibitor, GalR3 antagonist, SRC1 inh, NCOA3 inh, LRH-1 inv ag)
COC(=O)C1CN(CC(C)C)CCS(=O)(=O)N1Cc1ccc(C(F)(F)F)cc1 (stereo not drawn)	none (no result: GalR3 antagonist, SRC1 inh, NCOA3 inh, LRH-1 inv ag)
CC1(C(=O)NS(=O)(=O)c2ccc(Cl)cc2)CCN1C(=O)C1(c2ccc(Cl)cc2)CCC1 (stereo not drawn)	none

Bioassay records from PubChem.
